# This is part of a sample that, as a whole, favours compounds with a hit. Of some 83,000 tested, about 20% had one in any assay.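 Growth was measured after 48 h exposure to one concentration of compound in 96-well plates. Values under 10 count as active.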 A number with no mark means an inactive call. Calls of active or inactive are those of the source.
# Experiments:
# Test in all cases: NCI-60 one-dose screen, 48 h (100 = growth as untreated, 0 = no growth, -100 = all killed)
# Conditions in all cases: 10 µM unless noted
# SK-MEL-2 melanoma = test system: SK-MEL-2 melanoma
# EKVX NSCLC = test system: EKVX NSCLC
# SN12C renal = test system: SN12C renal
# UO-31 renal = test system: UO-31 renal
# TK-10 renal = test system: TK-10 renal
# A498 renal = test system: A498 renal
# CCRF-CEM leukemia = test system: CCRF-CEM leukemia
# MOLT-4 leukemia = test system: MOLT-4 leukemia
Compound,growth (SK-MEL-2 melanoma),growth (EKVX NSCLC),growth (SN12C renal),growth (UO-31 renal),growth (TK-10 renal),growth (A498 renal),growth (CCRF-CEM leukemia),growth (MOLT-4 leukemia)
COc1ccc(Cl)cc1NC(=O)c1cc2c([nH]1)-c1nc(NC(=O)C(C)(C)C)sc1CC2,83%,50.4%,38.6%,58.8%,66.6%,79.2%,52%,58.6%
C[C@]12CC[C@@H]3c4ccc(O)c(N)c4CC[C@H]3[C@@H]1CC[C@@H]2O,102%,78.5%,105%,109%,135%,96%,75.9%,80.8%
Cc1ccc2[nH]c3nc4cccnc4c(C)c3c2c1,119%,9.94% (active),88.4%,62.8%,38.7%,92.7%,85.9%,81.9%
C=C1C(=O)O[C@H]2[C@H]1CC/C(COC(=O)CCCC(=O)OC/C1=C/CC[C@@]3(C)O[C@H]3[C@H]3OC(=O)C(=C)[C@@H]3CC1)=C\CC[C@@]1(C)O[C@@H]21,19.5%,51.1%,15.1%,13.6%,7.23% (active),62.6%,-11.7% (active),-19.1% (active)
CCCCOc1c(N)cccc1C(=O)OCCN(CC)CC,96.6%,104%,95.7%,80.8%,81.8%,90.5%,90.6%,60.2%
COc1cc(C(=O)NNC(=O)c2ccccc2C(=O)O)cc(OC)c1OC,49.3%,83.4%,40.9%,49%,72%,78.7%,5.04% (active),-5.79% (active)
CC(Cl)(CCl)CS(=O)(=O)c1ccc(Cl)cc1 (stereo unspecified),99.1%,103%,105%,92.8%,93.2%,77.2%,109%,101%
Cc1ccc(/C=C2/C(=O)Nc3cc(Cl)c(-c4csc(N)n4)cc32)cc1,49.3%,62.1%,81%,67.4%,115%,79.3%,43.5%,51.3%
Cl[C@@H]1CCO[C@H](c2cc3ccccc3c3ccccc23)C1,101%,90.8%,95.4%,89.2%,92.8%,77.2%,85.9%,98%
OCc1cn(-c2ccc(Cl)cc2)nc1-c1ccc(O)cc1,95.8%,89.7%,94.3%,63.5%,102%,96.9%,50.3%,53.6%
Cc1nc(-c2ccc(Cl)cc2)ccc1NC(=O)Nc1cccc(C(F)(F)F)c1,95.4%,101%,93.7%,90.8%,90.7%,95.2%,78.6%,88.2%
Cc1ccc(Cn2cc(COc3ccc4c5ccnc(C)c5n(CCCc5ccccc5)c4c3)nn2)cc1,94.7%,80.7%,94.5%,55.7%,97.8%,73.5%,91.9%,78.2%
CCCCCCCCCCCCCCCCCCNCc1ccc(Cl)cc1,-73.3% (active),-30.2% (active),-60.8% (active),-78.6% (active),-65.1% (active),-75.8% (active),-45.9% (active),-62.1% (active)
O=C(O)c1ccc(-n2cc(/C=N/Nc3ccc(F)cc3)c(-c3cccc(C(F)(F)F)c3)n2)cc1,70.1%,70.8%,86.9%,45.6%,91.9%,69%,33.7%,36.5%
Cc1nc(N)nc(SCc2ccccc2)c1Br,89.9%,85.7%,91.6%,54.7%,112%,63.4%,82.4%,63.7%
CCNc1ncnc2n[nH]nc12,104%,94.7%,102%,98.4%,91.9%,102%,87.5%,100%

Compound,growth (SK-MEL-2 melanoma),growth (EKVX NSCLC),growth (SN12C renal),growth (UO-31 renal),growth (TK-10 renal),growth (A498 renal),growth (CCRF-CEM leukemia),growth (MOLT-4 leukemia)
C/C(=N/O)c1ccc(NC(=O)Cn2nc(-c3ccc(Cl)cc3)nc2N)cc1,84.9%,98.6%,102%,66%,120%,103%,85.8%,66.7%
O=S(=O)(O)c1ccc(F)cc1,93.6%,101%,111%,86.4%,90.2%,101%,90.6%,98.5%
Cc1cc(C)c(O)c(C(=O)CC(Br)C(=O)O)c1 (stereo unspecified),89.5%,99.4%,110%,77.7%,107%,117%,65.2%,88.5%
Cc1c(NC(=O)c2sc3nc4c(cc3c2N)CN(Cc2ccccc2)CC4)cccc1C(F)(F)F,49.5%,62.1%,55.2%,65.6%,96%,52%,15.6%,25.9%
C=CC(=O)NC(=O)Nc1ccccc1Cl,86%,94.7%,83.5%,59.8%,45.2%,109%,37.2%,39.6%
COc1cc(C(=O)NNC(=O)c2ccccc2O)cc(OC)c1OC,80.2%,103%,98.4%,74.3%,85.6%,75.8%,89.4%,74.6%
O=C1CCC(c2c(O)cc(O)c3c(=O)c(O)c(-c4ccc(O)c(O)c4)oc23)N1 (stereo unspecified),98.2%,106%,105%,82.6%,92.7%,92.1%,103%,92.2%
Nc1nc(-c2cc3c(cc2Cl)NC(=O)/C3=C/c2ccccc2)cs1,71.3%,34.7%,51.9%,45.6%,100%,60%,16.1%,21.8%
COc1ccc(Cn2cc3c(c2-c2cc(OC)c(OC)c(OC)c2)CCc2c(CO)noc2-3)cc1,49.5%,45.8%,30.3%,30.1%,74.5%,18.2%,19.6%,16.6%
C#CCn1c(-c2cc(OC)c(OC)cc2Br)nc(-c2ccccc2)c1-c1ccccc1,28.1%,37.4%,69.6%,33.9%,67.1%,37.7%,39.2%,31.6%
COc1cc2c(cc1OC)-c1c(oc3c4c(ccc3c1=O)OC(C)(C)C=C4)CO2,74.3%,57.7%,92.2%,66.9%,67.9%,56.1%,69.5%,55.1%
CCCCCCCCN(CCCCCCCC)CC(O)c1cc(-c2ccccc2)nc2ccc(OC)cc12 (stereo unspecified),78.1%,94.6%,39.9%,42.4%,91.7%,83.4%,4.59% (active),9.81% (active)
CCCC(C)(C)COC(=O)c1cccc(N)c1,88%,101%,98.4%,69.2%,84.5%,88.6%,88.5%,56%
C=C1C(=O)O[C@H]2[C@H]1CC/C(COC(=O)n1ccnc1C)=C\CC[C@@]1(C)O[C@@H]21,86.8%,98.4%,103%,83.1%,94.3%,105%,70.4%,79.8%
O=C(O)c1ccc(-n2cc(/C=N/Nc3ccccc3F)c(-c3ccc(O)cc3)n2)cc1,91.5%,69.9%,103%,49.1%,102%,72.5%,41.5%,39.1%
O=C(CSc1nnc(-c2ccc(Cl)cc2)o1)Nc1ccc(C(=O)/C=C/c2ccccc2)cc1,92.9%,98%,95.5%,80.1%,93.7%,95.7%,86.1%,93.1%

# From PubChem BioAssay (NCI)
